Bioassay records as filed in PubChem.
aSyn yeast inh = qHTS of alpha-syn Inhibitors; Yeast expressing alpha-synuclein, growth rescue, BacTiter-Glo, 24 h; Potency, µM (titrated, usually from 46.1 µM), for inactives: at the highest dose growth rescue (activation), hits mostly activators; actives 0.14% (n = 370,000); AID 652106, 2013; further: % of control where 0% means no effect; nearly all actives have a fitted effect of over 65% in size
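Galactose-induced alpha-syn yeast (OD600=0.02, raffinose-pregrown) + pinned cpd, 24 hr, 30 deg C; growth by BacTiter-Glo luminescence. Growth restoration scores as activation.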
FUS suppressor = qHTS for Suppressors of FUS Proteinopathy: Primary screen using FUS-linked yeast assay; S. cerevisiae FUS-expressing, growth rescue, OD600, 24 h; actives 0.24% (n = 390,000); Potency, µM (highest dose often 76.6 µM), hits mostly activators; AID 1347120, 2019;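 further: plate controls were DMSO vehicle for no effect and reference control for full effect; nearly all actives have a fitted effect of over 55% in size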
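FUS-expressing yeast, raffinose-pregrown, induced in 2% galactose minimal medium at OD 0.005; compounds in a dilution series, 24hr at 30C. Growth restoration read as absorbance at 600 nm. CP55940 positive control, DMSO negative.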
Abeta yeast res = qHTS for compounds that reverse cellular toxicity of Amyloid beta (A-beta) peptide in yeast: Primary Screen. actives 0.063% (n = 410,000). yeast expressing A-beta42, growth rescue, OD600, 48 h; response scale: 0% DMSO, 100% iron-clioquinol control. AID 1347071, 2019. Potency, µM (highest dose often 46.1 µM), usual class: activators; further: nearly all actives have a fitted effect of over 55% in size
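Growth rescue measured by 600 nm absorbance after 48 h yeast culture at 30 C with compound. Values normalized between DMSO and an equimolar ferric chloride plus clioquinol control.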
TDP-43 yeast inh = qHTS of TDP-43 Inhibitors; TDP-43 expressing yeast growth rescue, BacTiter-Glo, 24 h; Potency, µM (top dose mostly 46.1 µM), for the others: at the top dose growth rescue (activation), usual class: activators; actives 1.8% (n = 410,000); AID 652104, 2013; further: % of control where 0% means no effect; nearly all actives have a fitted effect of over 50% in size
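Galactose-induced TDP-43 yeast, OD600=0.02, compound pinned; 24 hr, 30 deg C; BacTiter-Glo luminescence for growth. Inhibitors of TDP-43 toxicity read as activators.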
The depositor's hits bear a star; [ ] = dose if it differs, or a comment. Most compounds without a hit are left out; they make up all but 2.1% or so of the library. The call rests on the fitted dose curve; in most records, active means well fitted curve in the direction sought with a large enough effect; inconclusive means small, poorly fitted or top-dose-only effect, or another doubt; inactive means no such curve, though single readings can be large; an effect the other way counts as inactive or inconclusive. Potency means the concentration at half of the fitted maximal effect.

What do the screens show for `O=[N+]([O-])/C=C/c1cn(Cc2ccccc2)c2ccccc12`?
aSyn yeast inh: 1%; FUS suppressor: inactive; Abeta yeast res: inactive; TDP-43 yeast inh: 10µM*

Results for Cc1ccc(C(C)C)c(OCC(=O)Nn2c(=O)[nH]c3ccccc3c2=O)c1 ?
aSyn yeast inh: 15%; Abeta yeast res: inactive; TDP-43 yeast inh: 0%

How did O=C1C=C(c2ccc(-c3ccccc3)c(F)c2)C[C@@H](c2ccc(F)cc2)C1 do in these assays?
aSyn yeast inh: 1%; FUS suppressor: inactive; Abeta yeast res: inactive; TDP-43 yeast inh: 12%

What do the screens show for `Cc1ccc2nc(SCC(=O)Nc3ccc(Cl)cc3)nc(=O)n2c1`?
aSyn yeast inh: 1%; FUS suppressor: inactive; Abeta yeast res: inactive; TDP-43 yeast inh: 25%

Results for CCN(CC)C(=O)N1CCN(/[N+]([O-])=N/Oc2ccc([N+](=O)[O-])cc2[N+](=O)[O-])CC1 ?
aSyn yeast inh: -58%

Results for COc1ccccc1C(=O)NNC1=C(C(=O)C(F)(F)F)CCC1 ?
aSyn yeast inh: 3.5µM*; FUS suppressor: inactive; Abeta yeast res: inconclusive; TDP-43 yeast inh: -10%

How did O=C(Nc1nc2c(s1)CCc1ccccc1-2)c1ccco1 do in these assays?
aSyn yeast inh: -10%; FUS suppressor: inactive; Abeta yeast res: inactive; TDP-43 yeast inh: 13µM*

How did Cn1c(SCC(=O)Nc2ccc(C(=O)O)cc2)nc2scc(-c3ccccc3Cl)c2c1=O do in these assays?
FUS suppressor: 35µM*; Abeta yeast res: inactive; TDP-43 yeast inh: -1%

What do the screens show for `Cn1c(SCc2ccc(Br)cc2)nnc1-c1cccs1`?
aSyn yeast inh: 9%; FUS suppressor: inactive; Abeta yeast res: inactive; TDP-43 yeast inh: 14µM*

What do the screens show for `Cc1c(C(=O)NCCc2ccc(Cl)cc2)sc2nc3n(c(=O)c12)CCC3`?
aSyn yeast inh: 8%; FUS suppressor: inactive; Abeta yeast res: inactive; TDP-43 yeast inh: inconclusive

Results for CCCN1CNc2c(c(=O)[nH]c(=S)n2CCc2cccc(C)c2C)C1 ?
aSyn yeast inh: 0%

How did O=C(c1ccc(Br)o1)N1CCN(c2ccc(F)cc2)CC1 do in these assays?
aSyn yeast inh: 8%; FUS suppressor: inactive; Abeta yeast res: inactive; TDP-43 yeast inh: 13µM*

What do the screens show for `CC(=O)n1cc(N(C(=O)CCl)c2ccc(Cl)cc2)c2ccccc21`?
aSyn yeast inh: 2%; FUS suppressor: inactive; Abeta yeast res: inactive; TDP-43 yeast inh: 22µM*

Results for O=Nc1c(O)n(Cc2ccccc2)c2ccccc12 ?
aSyn yeast inh: 12%; FUS suppressor: inactive; Abeta yeast res: inactive; TDP-43 yeast inh: 0%

Results for S=C(NCCc1ccc(Cl)cc1)NC1CCCCC1 ?
aSyn yeast inh: -7%; FUS suppressor: inactive; Abeta yeast res: inconclusive; TDP-43 yeast inh: 0%

Results for COc1ccc(C(=O)CC2(O)C(=O)N(Cc3ccccc3Cl)c3ccccc32)cc1 (stereo not drawn) ?
aSyn yeast inh: 30%; FUS suppressor: inactive; Abeta yeast res: inactive; TDP-43 yeast inh: 32µM*

What do the screens show for `O=S(=O)(Nc1ccc(N2CCOCC2)cc1)c1c(F)cc(F)cc1Br`?
aSyn yeast inh: 22µM*; FUS suppressor: inactive; Abeta yeast res: inactive; TDP-43 yeast inh: inconclusive

How did COc1ccc(C(=O)NC(=S)Nc2ccccc2N2CCCCC2)cc1[N+](=O)[O-] do in these assays?
aSyn yeast inh: -1%; FUS suppressor: inconclusive; Abeta yeast res: inconclusive; TDP-43 yeast inh: 16µM*

Results for O=C(N[C@@H](Cc1ccccc1)C(=O)NCP(=O)(O)OC(Cc1ccccc1)C(=O)O)OCc1ccccc1 (stereo partly drawn) ?
FUS suppressor: inactive

What do the screens show for `NNc1nc(-c2ccccc2)nc2sc3c(c12)CCCC3`?
aSyn yeast inh: -4%; FUS suppressor: inactive; Abeta yeast res: inactive; TDP-43 yeast inh: -3%

How did CC(=O)c1ccc(NC(=O)C2=CC(c3ccc(C)cc3)=NS(=O)(=O)N2C)cc1 do in these assays?
FUS suppressor: inactive; Abeta yeast res: inactive; TDP-43 yeast inh: 15%[9.22 µM]

How did O=C(COc1ccccc1)Nc1nnc(-c2ccccc2Cl)o1 do in these assays?
aSyn yeast inh: 8%; FUS suppressor: inactive; Abeta yeast res: inactive; TDP-43 yeast inh: 0%

What do the screens show for `O=[N+]([O-])c1cccc(C(=S)N2CCN(c3ccccc3F)CC2)c1`?
aSyn yeast inh: 2%; FUS suppressor: inactive; Abeta yeast res: inactive; TDP-43 yeast inh: inconclusive

Results for CC(C)C1C(=O)N(Cc2cn(CCC3OCCCO3)nn2)CCS(=O)(=O)N1Cc1ccc(-c2ccc(Cl)cc2)cc1 (stereo not drawn) ?
aSyn yeast inh: -1%; FUS suppressor: inactive; Abeta yeast res: inactive; TDP-43 yeast inh: 16%

How did Cc1c(CC(=O)NCCc2ccccc2F)c(=O)oc2c(C)c3occ(C(C)(C)C)c3cc12 do in these assays?
FUS suppressor: inactive; Abeta yeast res: inactive; TDP-43 yeast inh: 7%

How did CN=C1S/C(=C\c2ccc(Cl)cc2)C(=O)N1C do in these assays?
aSyn yeast inh: 2%; FUS suppressor: inactive; Abeta yeast res: inactive; TDP-43 yeast inh: 11%

What do the screens show for `Clc1cccc(Nc2ncnc3c2nc2n3CCCCC2)c1`?
FUS suppressor: inactive; Abeta yeast res: inactive; TDP-43 yeast inh: 16µM*

Results for CCN(CC)C(=O)[C@H]1C[C@H](CC(=O)NCC23CC4CC(CC(C4)C2)C3)C(=O)N2CCc3c([nH]c4cc(-c5ccco5)ccc34)[C@]12C ?
aSyn yeast inh: 1%; FUS suppressor: inactive; Abeta yeast res: inactive; TDP-43 yeast inh: 20%

Results for Cc1ccc(C(=O)/C=C/c2ccc3ncccc3c2)cc1 ?
aSyn yeast inh: -4%; FUS suppressor: inactive; Abeta yeast res: inactive; TDP-43 yeast inh: 13µM*

Results for Cc1nc2c(Br)c(C)nn2c2c1CCC2 ?
aSyn yeast inh: 0%; FUS suppressor: inactive; Abeta yeast res: inactive; TDP-43 yeast inh: 11µM*

What do the screens show for `N/C(=N\OC(=O)c1ccc(Br)cc1)c1ccccc1`?
aSyn yeast inh: -25%; FUS suppressor: inactive; Abeta yeast res: inactive; TDP-43 yeast inh: inconclusive

Results for OC(c1ccc(Cl)cc1)c1ncc(-c2ccc(Oc3ccccc3)cc2)[nH]1 (stereo not drawn) ?
aSyn yeast inh: -1%; FUS suppressor: inconclusive; Abeta yeast res: inactive; TDP-43 yeast inh: 20µM*

How did CCN1CCN(c2ccc(NC(=O)CCc3c(C)nc4c(-c5ccccc5)c(C)nn4c3C)cc2)CC1 do in these assays?
aSyn yeast inh: -4%; FUS suppressor: inactive; Abeta yeast res: inactive; TDP-43 yeast inh: 17%

Results for Cc1ccc(O)c(C(=O)/C=C/c2ccc3c(c2)OCCO3)c1 ?
aSyn yeast inh: -2%; FUS suppressor: inactive; Abeta yeast res: inactive; TDP-43 yeast inh: 18µM*

Results for COc1ccc(-c2cccc(NS(=O)(=O)c3cc(C)c(Cl)cc3C)c2)nn1 ?
FUS suppressor: inconclusive; Abeta yeast res: inactive; TDP-43 yeast inh: 18µM*

What do the screens show for `Cn1c(=O)c(-c2ccccc2[N+](=O)[O-])c(Cl)c2ccccc21`?
aSyn yeast inh: 10%; FUS suppressor: inactive; Abeta yeast res: inactive; TDP-43 yeast inh: 16µM*

What do the screens show for `O=C(c1ccco1)N1CCN(c2c([N+](=O)[O-])nn(-c3ccc(Cl)cc3)[n+]2[O-])CC1`?
aSyn yeast inh: 2%; FUS suppressor: inactive; Abeta yeast res: inactive; TDP-43 yeast inh: -4%

Results for COc1ccc(CNC(=O)CCSCc2ccccc2C)cc1 ?
aSyn yeast inh: 16%; FUS suppressor: inactive; Abeta yeast res: inactive; TDP-43 yeast inh: 7.1µM*

Results for COc1ccc(C2(CNC(=O)C(=O)Nc3ccc(F)cc3)CCCC2)cc1OC ?
FUS suppressor: inactive; Abeta yeast res: inactive; TDP-43 yeast inh: 14%
